# Assay results taken from the supplement of paper PMC6555819.
# Assays:
# Assay in all cases: PBM binding z-score (relative to random genomic background probes); higher = stronger binding; sequences stand for … in GC…GCGATTGACAGCGTAGAATGAAGG
# [1] = test system: FXR:RXRa (NR concentration 270 nM, RXRa partner concentration 90 nM)
# In short: (§1)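 Each nuclear receptor dimer, without ligand, was incubated for 1 h on custom Agilent 4×180K protein-binding microarrays. Binding was detected with antibodies against each partner (one per run), and scanned fluorescence was regression-normalized. The binding z-scores are referenced to random human genomic background probes.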
# [2] = test system: LXRa:RXRa (NR concentration 270 nM, RXRa partner concentration 90 nM)
# In short: as §1
# [3] = test system: LXRa homodimer (NR concentration 270 nM)
# In short: as §1
# [4] = test system: LXRb:RXRa (NR concentration 270 nM, RXRa partner concentration 90 nM)
# In short: as §1
# [5] = test system: LXRb homodimer (NR concentration 270 nM)
# In short: as §1
# [6] = test system: PPARa:RXRa (NR concentration 270 nM, RXRa partner concentration 90 nM)
# In short: as §1
# [7] = test system: PPARg:RXRa (NR concentration 180 nM, RXRa partner concentration 90 nM)
# In short: as §1
# [8] = test system: PPARg:RXRa 270nM:90nM, anti-RXR (NR concentration 270 nM, RXRa partner concentration 90 nM)
# In short: as §1
# [9] = test system: PPARg:RXRa 30nM:10nM, anti-RXR (NR concentration 30 nM, RXRa partner concentration 10 nM)
# In short: as §1
# [10] = test system: PPARg:RXRa 90nM:30nM, anti-RXR (NR concentration 90 nM, RXRa partner concentration 30 nM)
# In short: as §1
# [11] = test system: PPARg:RXRa DBDmut IVT, anti-RXR (DBD mutation: RXRa K156A/R161A, NR concentration 270 nM, RXRa partner concentration 90 nM)
# In short: as §1
# [12] = test system: PPARg:RXRa IVT, anti-PPARg (NR concentration 270 nM, RXRa partner concentration 90 nM)
# In short: as §1
# [13] = test system: PPARg DBDmut:RXRa IVT, anti-PPARg (DBD mutation: PPARg1 K132A/R137A, NR concentration 270 nM, RXRa partner concentration 90 nM)
# In short: as §1
# [14] = test system: PPARg DBDmut IVT, anti-PPARg (DBD mutation: PPARg1 K132A/R137A, NR concentration 270 nM)
# In short: as §1
# [15] = test system: PPARg homodimer (NR concentration 180 nM)
# In short: as §1
# [16] = test system: PXR:RXRa (NR concentration 270 nM, RXRa partner concentration 90 nM)
# In short: as §1
# [17] = test system: PXR homodimer (NR concentration 270 nM)
# In short: as §1
# [18] = test system: RARa:RXR (NR concentration 270 nM, RXRa partner concentration 90 nM)
# In short: as §1
# [19] = test system: RARa homodimer (NR concentration 270 nM)
# In short: as §1
# [20] = test system: RARb:RXRa (NR concentration 270 nM, RXRa partner concentration 90 nM)
# In short: as §1
Sequence,PBM binding z-score [1],PBM binding z-score [2],PBM binding z-score [3],PBM binding z-score [4],PBM binding z-score [5],PBM binding z-score [6],PBM binding z-score [7],PBM binding z-score [8],PBM binding z-score [9],PBM binding z-score [10],PBM binding z-score [11],PBM binding z-score [12],PBM binding z-score [13],PBM binding z-score [14],PBM binding z-score [15],PBM binding z-score [16],PBM binding z-score [17],PBM binding z-score [18],PBM binding z-score [19],PBM binding z-score [20]
TAGCCTAGGTCATGCGGTCCAGTATAGTGTCGGC,4.09,2.83,0.301,1.8,-0.379,3.51,2.34,2.32,0.235,1.3,1.68,3.01,-0.501,0.0737,0.743,1.77,0.0796,2.22,-0.726,3.79
TCTTGTAGATCAGCAGGTTAGGAAAGCTGGCCAA,-0.1,0.244,-0.295,-0.112,-0.394,0.532,-0.423,1.47,2.53,2.15,1.65,0.124,-0.587,-0.926,0.0866,-0.035,-0.454,0.152,0.51,0.179
AATACAGGGGCATCGTAGGCCAGAGTACGCACAG,0.565,0.874,0.0851,1.04,0.436,1.06,1.13,0.622,0.174,0.275,0.577,1.26,0.192,0.567,-0.0954,0.276,0.165,0.505,-0.245,1.48
GCTGCTGGGTCAACTGATGGTCAGCTAAAGCTCG,3.55,2.07,-0.346,1.83,-0.326,3.89,2.34,2.93,0.519,1.99,3.67,3.45,0.524,-0.337,1.55,1.94,-0.46,2.61,-0.59,3.98
AGGCAAAGTTCACTAGGTAACGTAAGATTCAGCT,5.31,5.15,2.57,3.12,0.881,4.61,6.33,6.04,2.78,5.21,2.96,4.77,1.25,1.49,3.61,4.02,2.73,2.94,1.73,4.61
CGTCAAAGTTCAACTAAGGTAACCTAAAGCACGC,7.07,6.1,4.45,4.4,2.21,5.35,5.27,5.95,2.33,4.85,0.618,2.35,0.979,1.12,5.46,6.07,4.78,5.01,2.75,5.31
TCTAGTTAGTCACGGAGGTCACACACGACGGGTA,3.07,3.04,2.41,3.3,0.442,3.76,2.22,3.13,3.48,3.22,1.76,2.1,1.18,0.869,2.2,4.09,1.01,4.71,1.62,3.26
CGAACTAGTTCATCCAGGACAGTGAATACATTGA,0.527,0.53,0.205,0.693,-0.0526,0.838,0.619,0.145,0.0881,0.329,1.33,0.831,0.796,0.456,0.323,1.64,2.98,1.06,0.65,1.53
CCTTACGGGTCAAGGATATAGCACGGGTGGTACG,4.77,2.96,0.0404,2.45,-0.392,4.52,3.82,3.92,1.14,2.66,1.81,3.02,0.42,-0.469,1.43,2.54,0.0549,3.44,0.583,3.88
GCATATCGGTAATACAAGGTGAAAGTCCGATTGT,0.694,0.4,0.294,0.243,-0.333,0.84,0.415,0.8,0.385,0.634,0.472,0.945,0.308,0.208,0.544,0.155,0.188,0.793,0.00157,0.541
TCGAGTAGGTTACCAATTGGGCATTCAGCTTTCT,0.0774,0.268,-0.567,0.437,-0.954,0.973,-0.0221,1.3,0.909,1.06,3.77,2.73,-0.446,-0.0338,-0.44,0.0575,-0.745,0.253,-0.895,0.606
CCTGCTAGGTCAATGGCCAGCTAAAGCAGCTCGC,3.11,2.72,-0.17,1.39,-0.454,2.73,1.84,2.65,0.293,1.8,4.15,3.04,-1.08,-1.25,0.733,0.566,-0.775,1.31,-0.563,3.73
TGTCAAAGTTCAAAGCTAACGTAAGTATCCACAC,6.52,6.15,3.83,4.14,1.86,5.22,7.92,7.25,4.27,7.06,0.771,3.82,1.34,1.18,2.01,4.29,3.01,3.5,1.14,5.04
CAAACTAGGTCAAGGACAGTGAATCTCCGCACGC,3.5,2.6,0.383,1.84,0.431,4.98,7.68,6.71,4.3,6.04,8.06,8.33,5.83,2.41,2.39,1.42,0.22,2.41,1.49,4.06
AGTCAAAGTTCACTATGTAACGTAAGATTCAGCT,4.61,4.75,2.99,3.02,1.03,3.85,5.87,5.38,2.49,4.66,0.152,2.39,1.02,0.578,1.55,3.59,1.72,2.7,0.755,4.57
CCTGTTAGGTCAATGGTCAGCTAAAGCAGCTCGC,3.84,2.92,0.645,2.06,1.38,3.49,3.07,4.36,2.03,3.91,3.49,3.13,-0.195,-0.0792,2.54,1.43,0.214,2.39,1.21,4.14
AGTCAAAGATCATCTAGGTAACGTAAGATATGCT,-0.125,0.0142,-0.0346,-0.0476,-0.391,0.828,1.67,1.54,0.643,1.16,0.742,2.23,0.348,0.62,-0.382,-0.211,-0.246,0.277,0.136,0.0858
CTACCAAGGTGAACAAGGTCGTTCATTACTATTC,2.27,3.01,1.12,2.9,0.239,3.12,1.29,1.56,0.212,0.958,4.04,2.99,0.407,0.669,1.03,3.55,3.05,2.7,0.251,2.38
CTACCAAGATGAACAAGGTCGTTGATTACTATTC,0.828,0.783,0.9,1.49,0.267,1.09,0.228,0.135,-0.0206,0.314,0.459,0.305,0.173,0.136,0.792,1.53,1.73,1.45,1.7,0.656
ACTTACGGGTCACCGAGGTTATAGCACGCGTATA,7.33,5.59,1.1,4.77,0.402,6.19,7.11,6.57,3.18,5.44,4.12,5.23,2.17,1.98,3.07,5.54,3.25,6.06,1.56,4.67
CCTACTGGGCCAAAAAGGTCAATGATGCCGATAA,2.77,3.48,1.68,3.86,-0.306,4.92,3.36,3.84,1.55,2.86,3.37,4.64,0.0987,-0.775,2.6,3.47,0.909,3.89,0.262,4
